PubChem BioAssay (NCATS)
Values joined by “and” are separate entries in the source; they are usually repeats but may differ in a detail not shown here. Equal values may be shown once. Inconclusive results are not listed. Active and inactive are the calls of the source. Unless noted, the rule behind the calls is not given here.

How the values were obtained:
[1] = qHTS Assay for Identifying Gametocytocidal Compounds (AID 743244; active = well fitted curve in the direction sought with a large enough effect; an effect the other way counts as inactive or inconclusive; note: potency is the fitted concentration of half-maximal effect;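 for max response: % is set by controls: 0 for no effect and ±100 for the full control effect; actives lower the fluorescent signal which means gametocytes are killed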); conditions: P. falciparum 3D7 stage III-V gametocytes, alamarBlue, 72 h; max response: stronger effect = lower value
In short: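 Fluorescence at Ex 525/Em 598 nm, recorded 24 h after alamarBlue addition, reports residual metabolic activity of 3D7 gametocytes (stages III–V) following 72 h compound exposure at 37 °C, 5% CO2.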

[2] = qHTS profiling for inhibitors of Plasmodium falciparum (3D7) proliferation (AID 743322);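 note: infected erythrocytes exposed to compound for 72 h before lysis; 100% = DMSO vehicle wells and 0% = 0.29 µM artemisinin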; conditions: P. falciparum 3D7 proliferation; at 28.7 µM (top of the series) unless noted
In short: (§1)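 Erythrocytes infected with P. falciparum (0.3% parasitemia, 2.5% hematocrit) incubated with compounds 72 h at 37 C, 5% CO2. Lysis with saponin/Triton buffer containing SYBR Green I, overnight at room temperature in the dark; DNA fluorescence (485/535 nm) normalised to 0.29 uM artemisinin and DMSO.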

[3] = qHTS profiling for inhibitors of Plasmodium falciparum (DD2) proliferation (AID 743323); conditions: lower = more inhibition; at 28.7 µM (top of the series) unless noted
In short: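 1536-well qHTS; infected RBCs 0.3% parasitemia/2.5% Hct final; cpd 72 h 37 C 5% CO2; lysis buffer + SYBR Green I, o/n RT dark; FI 485/535; norm. to 0.29 uM artemisinin and DMSO, plate-stack corrected.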

[4] = qHTS profiling for inhibitors of Plasmodium falciparum (HB3) proliferation (AID 743324; active = well fitted curve in the direction sought with a large enough effect; an effect the other way counts as inactive or inconclusive;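 note: 100% = DMSO vehicle wells and 0% = artemisinin-treated control wells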); conditions: Plasmodium falciparum HB3 blood-stage proliferation; at 28.7 µM (top of the series) unless noted
In short: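 P. falciparum HB3 grown in erythrocytes (0.3% parasitemia, 2.5% hematocrit final) with compound for 72 h at 37 C, 5% CO2. Parasite DNA detected by SYBR Green after saponin/triton lysis overnight; normalized to 0.29 uM artemisinin and DMSO.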

[5] = qHTS profiling of the MIPE4 collection as inhibitors of Plasmodium falciparum (3D7) proliferation (AID 743344);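 note: scaled between DMSO vehicle wells and 0.29 µM artemisinin as full inhibition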; conditions: P. falciparum 3D7 in erythrocytes, SYBR Green DNA fluorescence, 72 h; at 28.5 µM (top of the series) unless noted
In short: as §1

[6] = qHTS profiling of the MIPE4 collection as inhibitors of Plasmodium falciparum (DD2) proliferation (AID 743345); conditions: P. falciparum Dd2 in erythrocytes, SYBR Green DNA, 72 h; at 28.5 µM (top of the series) unless noted
In short: as §1

[7] = qHTS profiling of the MIPE4 collection as inhibitors of Plasmodium falciparum (DD2) proliferation (Rep 2) (AID 743346); conditions: P. falciparum Dd2 in erythrocytes, SYBR Green DNA, 72 h; at 28.5 µM (top of the series) unless noted
In short: as §1

[8] = qHTS profiling of the MIPE4 collection as inhibitors of Plasmodium falciparum (HB3) proliferation (AID 743347);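 note: plate controls were DMSO vehicle wells for no effect and artemisinin wells for full effect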; conditions: P. falciparum HB3 in erythrocytes, SYBR Green DNA, 72 h; at 28.5 µM (top of the series) unless noted
In short: as §1

Compound	max response [1]	remaining parasite growth % (stronger effect = lower value) [2]	activity, percent of control [3]	remaining proliferation (% of control), lower = more inhibition [4]	parasite growth, % of DMSO control [5]	parasite growth remaining, % of DMSO control (lower = more inhibition) [6]	parasite growth, % of control (lower = inhibition) [7]	growth, % of control [8]	Potency [1]
O=c1[nH]c(-c2ccc(C(F)(F)F)cc2)nc2c1CSCC2	12% (inactive)	106%	103%	29.8%	74.2%	93.9%	74.7%	86.7%	
OC[C@H](Cc1ccccc1)Nc1nc(Oc2ccc3c(c2)CCC3)nc2c1ncn2Cc1ccc(-c2ccccc2)cc1	-2.93% (inactive)	6.42%	5.17%	-0.578%	33.7%	44.8%	27%	68.3%	
CC(=O)NC(C)c1ccc(Oc2ccc(OC(C)C)cc2)cc1 (centres undefined)	-4.97% (inactive)	69.9%	93.5%	95.2%	23.1%	10.5%	8.63%	20.1%	
CCCCCCCc1ccc(CCc2cccc(O)c2C(=O)O)cc1	25.6% (inactive)	93%	88.3%	58.6%	68.8%	99.9%	66.9%	81.6%	
CCOC(=O)N[C@@H]1CC[C@@H]2[C@@H](C1)C[C@H]1C(=O)O[C@H](C)[C@H]1[C@@H]2C=Cc1ccc(-c2cccc(F)c2)cn1	-4.74% (inactive)	1.23%	7.47%		7.63%	45%	22%	5.21%	
CC1(C)SCCN(S(=O)(=O)c2ccc(OCC#CCO)cc2)[C@@H]1C(=O)NO	1.92% (inactive)	107%	104%	81.4%	65.2%	66%	70%	112%	
Nc1nccc(-c2ccc3noc(-c4ccc(Cl)cc4)c3c2)n1	-14.8% (inactive)	77.1%	76.1%	81.1%	85.1%	92.5%	79.2%	33.5%	
COc1c(Cl)cc2c([nH]c3cnccc32)c1NC(=O)c1cccnc1C	20.9% (inactive)	107%	108%		19.9%	72.7%	25.5%	4.33%	
Cc1ccnc(NS(=O)(=O)c2ccc(NC(=O)Nc3ccc(S(=O)(=O)Nc4nccc(C)n4)cc3)cc2)n1	-10.8% (inactive)	12%	27.4%		15.7%	70.2%	26.2%	9.87%	
COc1ccc(COc2cc3oc(=O)c4cc(C(C)O)ccc4c3cc2OC)cc1 (centres undefined)	29.9% (inactive)	75.7%	22%		39.5%	77.1%	27.3%	46.1%	
Cc1c(CCOc2ccc(C(=O)O)cc2)c2cc(Cl)ccc2n1C(c1ccccc1)c1ccccc1	6.58% (inactive)	84.7%	81.3%	23.4%	30.6%	70.3%	41.9%	63.5%	
c1ccc(-c2nn3c(c2-c2ccnc4cc(OCCN5CCOCC5)ccc24)CCC3)nc1	-4.63% (inactive)	81.9%	81.5%		25.6%	50.6%	58.7%	17.9%	
O=C1CCCC2=C1C(c1[nH]ncc1Cl)N=C(Nc1nc3ccccc3o1)N2 (centres undefined)	6.89% (inactive)	115%	105%		20.6%	10.9%	8.08%	55.2%	
O=C(O)[C@@H](c1ccc(OCc2ccc3ccccc3n2)cc1)C1CCCC1	46.8% (inactive)	114%	96.9%	106%	90.1%	102%	130%	84.3%	
CCC(=O)N[C@H]1CC[C@H](C(=O)N(C)c2ccc(-c3nc4ccccc4o3)cc2)C1	65.6% (inactive)	58.5%	55.3%	35.8%	28.4%	65.1%	41.7%	33.6%	
CCCS(=O)(=O)Nc1ccc(F)c(C(=O)c2c[nH]c3ncc(-c4ccc(Cl)cc4)cc23)c1F	14.6% (inactive)	17.1%	22.9%	22.8%	17.9%	24%	52.1%	15.2%	

Compound	max response [1]	remaining parasite growth % (stronger effect = lower value) [2]	activity, percent of control [3]	remaining proliferation (% of control), lower = more inhibition [4]	parasite growth, % of DMSO control [5]	parasite growth remaining, % of DMSO control (lower = more inhibition) [6]	parasite growth, % of control (lower = inhibition) [7]	growth, % of control [8]	Potency [1]
Clc1ccc(Nc2nnc(Cc3ccncc3)c3ccccc23)cc1	-0.822% (inactive) and -17.1% (inactive)	-0.114%	2.71%		34.2%	84.7%	63.4%	53.1%	
CCOc1ccn(-c2ccc(F)cc2)c(=O)c1C(=O)Nc1ccc(Oc2ccnc(N)c2Cl)c(F)c1	18.8% (inactive)	83.7%	56.6%	36.7%	41.2%	80.4%	36%	73%	
CCOc1ccc(Cc2cc([C@@H]3O[C@H](CO)[C@@H](O)[C@H](O)[C@@H]3O)ccc2Cl)cc1	10.7% (inactive)	46.7%	101%	112%	136%	104%	103%	505%	
Cc1n[nH]c(C)c1Cc1sc2c(c1C(=O)N1C[C@H](O)CO1)c(=O)n(C)c(=O)n2CC(C)C	4.91% (inactive)	111%	99.9%		161%	107%	86.3%	145%	
Cn1cnc2c(F)c(Nc3ccc(Br)cc3Cl)c(C(=O)NOCCO)cc21	17.6% (inactive)	91.2%	90.2%		58.2%	95.9%	57.1%	97.3%	
Cc1cccc(-c2[nH]c(C(C)(C)C)nc2-c2ccc3nccnc3c2)n1		54.8%	67.1%	27%	23.7%	47.6%	34.2%	6.8%	0.662 µM (active)
Nc1nc2ccc(OC(F)(F)F)cc2s1	5.46% (inactive) and 13.2% (inactive)	105%	105%		7.34%	7.7%	33.2%	7.48%	
COc1ccc(-c2c(-c3ccc(O)cc3O)n[nH]c2C)cc1	3.95% (inactive)	1.98%	5.32%		47% [at 57.5 µM]	61.8% [at 57.5 µM]	45.5% [at 57.5 µM]	106% [at 57.5 µM]	
Cc1cn[nH]c1	28.3% (inactive) and 8.61% (inactive)				5.44%	10%	6.63%	8.35%	
COCC(=O)NCC=Cc1ccc2ncnc(Nc3ccc(Oc4ccc(C)nc4)c(C)c3)c2c1	-4.65% (inactive)	28.2%	24.1%		15.6%	70.2%	29.4%	9.14%	
Nc1cccc(S(=O)(=O)N2CCCN(S(=O)(=O)c3ccc4c(c3)OCCO4)CC2)c1	3.74% (inactive)	111%	101%		257%	102%	120%	586%	
Clc1cccc(Cl)c1NC1=NCCN1	7.62% (inactive) and 5.35% (inactive)				86.2%	77.5%	56.5%	70.5%	
COc1cccc2cc(-c3nc(C4CCC(C(=O)O)CC4)n4ncnc(N)c34)[nH]c12 (centres undefined)	-10.8% (inactive)	64.8%	53.2%		13.9%	16.6%	28.6%	9.36%	
CC(C)NCC(O)COc1ccc(COCCOC(C)C)cc1 (centres undefined)	24.7% (inactive) and -10.9% (inactive) and -2.93% (inactive)				78.7%	102%	98%	102%	
OC(CN1CCC(Cc2ccc(F)cc2)CC1)c1ccc(Cl)cc1 (centres undefined)		1.14% and 5.06%	1.06% and 4.92%		9.22%	8.62%	19.9%	46.6%	7.43 µM (active)
